Among all 330,000 compounds or so, about 3,800 (1.2%) were called active. Cut-off read from the data, not from the text of the source: active = inhibition above about 15%; inconclusive = no clear call, values can overlap the other calls; inactive = below that. The entries come from a sample that favours actives as a whole.
molecular target: NAD-dependent protein deacylase sirtuin-5, mitochondrial (Homo sapiens) (UniProt Q9NXA8); assay: SIRT5 desuccinylase inhibitors, primary screen, biochemical, fluorescence imaging, single point, set 5 (AID 652115); settings: Purified SirT5, succinyl-peptide AMC, trypsin-coupled fluorescence; at 15 µM; hits give high values
Sequence (Q9NXA8 whole entry, looked up): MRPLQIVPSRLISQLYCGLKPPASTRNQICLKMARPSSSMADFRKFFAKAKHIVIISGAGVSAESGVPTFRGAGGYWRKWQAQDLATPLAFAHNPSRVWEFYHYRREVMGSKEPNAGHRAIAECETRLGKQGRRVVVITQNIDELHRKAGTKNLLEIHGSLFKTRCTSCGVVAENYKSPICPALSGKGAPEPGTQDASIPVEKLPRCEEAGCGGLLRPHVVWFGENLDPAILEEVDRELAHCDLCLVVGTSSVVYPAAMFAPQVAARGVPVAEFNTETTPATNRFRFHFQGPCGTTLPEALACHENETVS

inhibition, active:
C[C@@H]1CN([C@H](C)CO)C(=O)c2cc(-c3cccc(F)c3)cnc2O[C@@H]1CN(C)C 21.7%, NC(=O)Cn1c(=O)oc2ccccc21 23.1%, COC(=O)C1=C(C)N(C)C(=O)NC1c1ccc([N+](=O)[O-])o1 (stereo not drawn) 17.2%, COc1ccc(S(=O)(=O)Nc2ccc3c(c2)C(=O)N([C@H](C)CO)C[C@H](C)[C@@H](CN(C)Cc2ccc(-c4ccccc4)cc2)O3)cc1 16.6%, Cc1ccc(S(=O)(=O)N(C)C[C@H]2Oc3ccc(NC(=O)Cc4cn(C)c5ccccc45)cc3CC(=O)N([C@@H](C)CO)C[C@H]2C)cc1 16.9%, CN(CCO)c1ccc(/C=N/Nc2nncc3ccccc23)cc1 25%, CCCCNC(=O)C[C@@H]1C[C@@]2(C(=O)OC)CC(C)(C)CC=C2N(Cc2ccco2)C1=O 21.7%, C#CCOc1ccc(/C=C2/C(=O)NN(c3ccccc3)C2=O)cc1OC 98.1%, COCOCCn1cc(CN2CCS(=O)(=O)N(Cc3ccc(-c4ccc(OC)cc4)cc3)C(CC(C)C)C2=O)nn1 (stereo not drawn) 18.3%, CC(C)CC#Cc1cnc2c(c1)C(=O)N([C@H](C)CO)C[C@H](C)[C@H](CN(C)CC1CCOCC1)O2 23%, C[C@@H]1CN([C@@H](C)CO)C(=O)Cc2cc(NC(=O)Nc3ccc4c(c3)OCO4)ccc2O[C@@H]1CN(C)CC1CCCCC1 18.8%, CCOc1cc(C)ccc1OCc1nnc(SCC(=O)Nc2cccc(C(=O)O)c2)n1-c1ccccc1 60.5%, C=CCC1=C/C(=C\c2c(N)n3nc(CC(=O)N4CCOCC4)sc3nc2=O)C=C(OC)C1=O 31.6%, O=C1CCC(C(=O)N2CCC(O)(c3ccccc3)CC2)CN1CCc1ccccc1 (stereo not drawn) 15.1%, CC(Oc1ccc(F)cc1F)C(=O)/C=C/N(C)C (stereo not drawn) 38.2%, COC(=O)c1ccc([C@@H](O)[C@H](C)C(=O)CC(=O)OC(C)(C)C)cc1 37.8%, O=C(Nc1nnc(C2CC2)s1)c1ccccn1 23.4%

inhibition, inactive:
Cc1cccc(CN(C)C[C@H]2OCc3cn(nn3)CCCC(=O)N([C@@H](C)CO)C[C@H]2C)c1 -2.48%, C[C@@H]1CN([C@H](C)CO)S(=O)(=O)c2ccc(-c3cncnc3)cc2O[C@H]1CN(C)C(=O)Cc1ccccc1 1.64%, O=C(c1ccc(F)cc1)N1CC(=O)N2[C@@H](CO)[C@H](c3ccc(C4=CCCC4)cc3)[C@@H]2C1 -4.25%, COc1cccc(-c2cnc3c(c2)C(=O)N([C@H](C)CO)C[C@H](C)[C@@H](CN(C)Cc2ccc(C(=O)O)cc2)O3)c1 -2.74%, CC(C)C#Cc1ccc2c(c1)O[C@H](CN(C)Cc1ccccc1)[C@H](C)CN([C@@H](C)CO)S2(=O)=O -0.3%, CC(=O)Oc1ccc2c(=O)oc(-c3ccc([N+](=O)[O-])cc3)nc2c1 -2.32%, C[C@H](CO)N1C[C@H](C)[C@@H](CN(C)S(=O)(=O)c2ccc(F)cc2)OCCCC[C@H](C)Oc2ccc(NC(=O)CCCN(C)C)cc2C1=O -2.49%, N#C[C@H]1[C@@H](c2ccccc2C2=CCCCC2)[C@H](CO)N1C(=O)c1ccccn1 2.41%, CCCNC(=O)C[C@H]1C[C@H]2c3cc(NC(=O)COC)ccc3O[C@H]2[C@H](CO)O1 -2.28%, Cc1cccnc1C(NC(=O)C1CCN(Cc2ccc(Cl)c(Cl)c2)CC1)c1ccc(Cl)cc1 (stereo not drawn) 0.115%, Cc1ccc(NC(=O)Cn2c(C)csc2=O)cc1 4.07%, CCCNC(=O)N1[C@H](CO)[C@@H](c2ccc(-c3ccc(C(=O)N(C)C)cc3)cc2)[C@@H]1C#N 5.61%, CC(C)NC(=O)N(C)C[C@H]1Oc2cc(C#Cc3ccccn3)ccc2S(=O)(=O)N([C@H](C)CO)C[C@@H]1C -0.996%, COc1ccc(NC(=O)CSc2ccc(-c3ccco3)nn2)c(OC)c1 -1.12%, CCCNC(=O)Nc1ccc2c(c1)OC[C@H](C)N(C(=O)C1CCC1)C[C@H](C)[C@@H](OC)CN(C)C2=O -2.08%, C[C@@H]1CCCCO[C@@H](CN(C)C(=O)Nc2ccc(C(F)(F)F)cc2)[C@H](C)CN([C@@H](C)CO)C(=O)c2cc(N(C)C)ccc2O1 2.03%, COc1ccc2c3c(n(C)c2c1)[C@H](CO)N(S(=O)(=O)c1ccc(C)cc1)CC31CN(C(=O)c2ccccn2)C1 1.96%, Cc1scc(C(=O)NNC(=S)NCC(C)C)c1C -4.94%, COc1ccc(NC(=O)N(C)C[C@@H]2OCCCC[C@H](C)Oc3ccc(NC(=O)c4ccccc4)cc3C(=O)N([C@H](C)CO)C[C@H]2C)cc1 3.2%, C[C@@H]1CN([C@H](C)CO)C(=O)Cc2cc(NC(=O)Cc3cn(C)c4ccccc34)ccc2O[C@@H]1CN(C)S(=O)(=O)c1ccccc1 0.96%, O=C1NN(c2ccccc2)C(=O)/C1=C/c1ccc(-c2cccc(C(=O)O)c2)o1 8.67%, O=C(C1CC1)N1CC(=O)N2[C@H](CO)[C@@H](c3ccc(-c4ccccc4F)cc3)[C@@H]2C1 -3.61%, CO[C@H]1CN(C)C(=O)c2cc(NC(=O)C3CC3)ccc2OC[C@H](C)N(C(=O)CN(C)C)C[C@H]1C 0.163%, C=CCC[C@H](Cc1ccc(F)cc1)C(=O)OC[C@@H](NC(=O)[C@@H](CC=C)CC(=O)N[C@H](CO)Cc1ccccc1)C(C)(C)C 0.931%, C[C@H](CO)N1C[C@H](C)[C@H](CN(C)C(=O)Nc2ccc3c(c2)OCO3)Oc2cc(C#Cc3ccncc3)ccc2S1(=O)=O -1.42%, C[C@H](CO)N1C[C@H](C)[C@@H](CN(C)C(=O)Cc2ccncc2)Oc2ncc(C#CCN(C)C)cc2C1=O 6.32%, CO[C@@H]1CN(C)C(=O)c2cc(NS(=O)(=O)CC(F)(F)F)ccc2OC[C@H](C)N(Cc2ccccn2)C[C@@H]1C 2.12%, Cc1ccc(SCCC(=O)NCc2ccccn2)cc1 -1.1%, CO[C@@H]1CC[C@H]2CCN(C)C(=O)[C@@H](C)CN(C)C(=O)c3cccc(C#N)c3OC[C@@H]1O2 -2.44%, Cc1ccccc1C(=O)NCCN=C1NS(=O)(=O)c2ccccc21 1.57%, COCC(=O)Nc1ccc2c(c1)[C@H]1C[C@H](CC(=O)NCc3ccc(OC)cc3)O[C@@H](CO)[C@H]1O2 -0.814%, COCCCNC(=O)[C@@]1(C)c2ccccc2C(=O)N(Cc2ccc(OC(F)(F)F)cc2)[C@H]1c1ccc(CO)cc1 0.166%, C[C@@H]1CN([C@H](C)CO)C(=O)c2cc(C#CCC3CCCC3)cnc2O[C@H]1CN(C)Cc1ccccn1 -6.11%, O=C(N/N=C/c1ccc2c(c1)OCO2)C(=O)N1CCCC1 -0.951%, C[C@@H](NC(=O)C[C@H]1C=C[C@H](NC(=O)C2CCOCC2)[C@H](CO)O1)c1ccccc1 2.71%, C/C=C/c1ccc2c(c1)O[C@@H](CN(C)S(=O)(=O)c1ccc(F)cc1)[C@@H](C)CN([C@H](C)CO)S2(=O)=O 7.93%, CN1CCN(C(=O)C[C@@H]2C=C[C@@H](NS(=O)(=O)c3cccc(F)c3)[C@@H](CO)O2)CC1 1.94%, Cc1nnc(SCC2=C(C(=O)O)N3C(=O)C(NC(=O)Cn4nc(C)c(Cl)c4C)C3SC2)s1 (stereo not drawn) -1.34%, COCC(=O)N1CC2(C1)[C@H](c1ccc(-c3cccc(F)c3)cc1)[C@@H](CO)N2C(=O)COC -3.18%, COc1cccc(-c2cnc3c(c2)C(=O)N([C@@H](C)CO)C[C@H](C)[C@H](CN(C)C(C)=O)O3)c1 2.24%, COc1ccc(S(=O)(=O)Nc2ccc3c(c2)C(=O)N([C@H](C)CO)C[C@@H](C)[C@@H](CN(C)Cc2ccccc2)O3)cc1 3.29%, C[C@H](CO)N1C[C@H](C)[C@@H](CN(C)S(=O)(=O)c2ccccc2)Oc2ccc(NC(=O)Nc3ccc(F)cc3)cc2CC1=O 3.49%, O=C(C[C@@H]1CC[C@@H]2[C@H](COC[C@H](O)CN2Cc2cccc(F)c2)O1)NCc1ccncc1 -0.883%, COCCCNC(=S)NNC(=O)C(O)(c1ccccc1)c1ccccc1 -5.23%, C[C@H](CO)N1C[C@H](C)[C@H](CN(C)C(=O)c2cccnc2)Oc2ncc(C3=CCCC3)cc2C1=O -8.88%, Cc1noc(C)c1NC(=O)N[C@H]1C=C[C@@H](CC(=O)Nc2ccccc2)O[C@H]1CO 1.42%, C[C@@H]1CN([C@@H](C)CO)C(=O)c2cccc(NC(=O)Nc3ccc(F)cc3)c2O[C@H]1CN(C)Cc1ccc(-c2ccccc2)cc1 -1.08%, O=C(C[C@@H]1CC[C@@H]2[C@H](COC[C@H](O)CN2S(=O)(=O)c2ccccc2)O1)N[C@H]1CCN(Cc2ccccc2)C1 -3.32%, CCC(=O)Nc1ccc2c(c1)C(=O)N(C)[C@H]1CC[C@H](CC(=O)NCCOC)O[C@@H]1CO2 2.38%, O=C(C1CCCC1)N1CC(=O)N2[C@H](C1)[C@@H](c1ccc(-c3cccnc3)cc1)[C@@H]2CO 1.11%, C[C@@H]1CN([C@H](C)CO)C(=O)c2cc(-c3cccc(F)c3)cnc2O[C@H]1CN(C)C(=O)Nc1ccccc1F 4.47%, C[C@H](CO)N1C[C@H](C)[C@H](CN(C)CC2CC2)Oc2cc(-c3ccc(F)cc3)ccc2S1(=O)=O -4.28%, C[C@H]1CN([C@@H](C)CO)C(=O)c2cc(C3=CCCCC3)cnc2O[C@@H]1CN(C)C(=O)c1ccc(F)cc1 1.19%, Cc1ccc(S(=O)(=O)N(C)C[C@H]2OCCCC[C@@H](C)Oc3ccc(NC(=O)Nc4ccc(F)cc4)cc3C(=O)N([C@@H](C)CO)C[C@H]2C)cc1 -2.04%, Cc1ccccc1NC(=O)CSC(=O)c1ccccc1 -2.14%, COc1ccc(CN(C)C[C@H]2Oc3c(NS(=O)(=O)c4ccccc4)cccc3C(=O)N([C@H](C)CO)C[C@@H]2C)cc1 6.84%, COc1cccc(S(=O)(=O)N(C)C[C@@H]2Oc3cc(C#CCN(C)C)ccc3S(=O)(=O)N([C@@H](C)CO)C[C@@H]2C)c1 -0.424%, O=C(C[C@H]1CC[C@@H]2[C@H](COC[C@H](O)CN2S(=O)(=O)c2ccc(F)cc2)O1)NCCN1CCCCC1 -1.86%, CN1c2ccc(C3=CCCCC3)cc2[C@@H]2[C@@H](CCN2S(=O)(=O)c2ccccc2F)[C@H]1CO 3.11%, O=C(C[C@@H]1C=C[C@@H](NC(=O)C2CCC2)[C@H](CO)O1)NCC1CC1 -2.09%, CCCNC(=O)N[C@@H]1C=C[C@H](CC(=O)NC2CCC2)O[C@H]1CO -0.778%

Source: PubChem BioAssay AID652115 (Broad Institute, 2013)
